Test results published in the supplement of paper PMC3545927.
The list shows a part of the results. The hit rate among all sequences tested is not known here.

Target: furin, P09958
Assay: furin cleavage Z-score vs untreated control; higher = more cleavage, active = 3.5 or more, inactive = 1 or less, 8 variable residues between constant flanks
In short: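 Magnetic beads held 8-mer peptides by the N-terminus, each fused to a cDNA oligonucleotide, and purified furin was added for 7.5, 15 or 30 min. Released DNA was sequenced after PCR adapter tagging. The cleavage Z-score is the log count relative to furin-free reactions, lowess-adjusted and divided by median absolute deviation.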
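Also: purified furin at 1:10 enzyme:substrate in 50 mM HEPES pH 7.5.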

furin, P09958, sequence (P09958 whole entry): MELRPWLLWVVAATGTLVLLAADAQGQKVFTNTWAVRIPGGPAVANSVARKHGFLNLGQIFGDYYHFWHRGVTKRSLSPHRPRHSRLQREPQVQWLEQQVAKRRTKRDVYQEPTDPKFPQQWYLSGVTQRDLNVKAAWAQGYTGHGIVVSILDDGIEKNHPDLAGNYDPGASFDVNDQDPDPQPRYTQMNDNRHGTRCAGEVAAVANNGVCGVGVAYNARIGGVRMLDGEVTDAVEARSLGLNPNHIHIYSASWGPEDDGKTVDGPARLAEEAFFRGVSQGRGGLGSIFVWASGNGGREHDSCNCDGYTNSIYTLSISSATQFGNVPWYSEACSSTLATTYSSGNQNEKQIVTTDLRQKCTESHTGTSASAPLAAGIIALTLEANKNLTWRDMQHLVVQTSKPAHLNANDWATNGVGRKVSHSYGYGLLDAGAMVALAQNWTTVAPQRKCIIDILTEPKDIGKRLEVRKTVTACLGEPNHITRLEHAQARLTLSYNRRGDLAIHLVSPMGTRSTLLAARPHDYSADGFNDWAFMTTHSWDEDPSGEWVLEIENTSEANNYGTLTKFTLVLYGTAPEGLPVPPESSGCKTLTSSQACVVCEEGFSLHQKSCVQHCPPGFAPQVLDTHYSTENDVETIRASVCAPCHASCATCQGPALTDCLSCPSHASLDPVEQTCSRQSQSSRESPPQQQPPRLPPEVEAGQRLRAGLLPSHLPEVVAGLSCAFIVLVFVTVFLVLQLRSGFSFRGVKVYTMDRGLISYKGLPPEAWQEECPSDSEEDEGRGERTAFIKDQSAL

| Sequence | furin cleavage Z-score (7.5 min) | furin cleavage Z-score (15 min) | furin cleavage Z-score (30 min) |
| --- | --- | --- | --- |
| CAKEECSQHLAGNASASA [HC1674] | 0.0836 (inactive) | -0.555 (inactive) | 1.98 |
| CARYKRWRKHAGNASASA [FS-2112] | 4.44 (active) | 6.03 (active) | 5.36 (active) |
| CARYKRPGLPAGNASASA [FS-2849] | -0.56 (inactive) | 0.396 (inactive) | 1.9 |
| CALETFWAKHAGNASASA [HC1039] | -0.932 (inactive) | -0.375 (inactive) | 0.0766 (inactive) |
| CARYKRHFKLAGNASASA [FS-2848] | 1.05 | 2.24 | 5.27 (active) |
| CATMPCSGSWAGNASASA [HC1846] | -0.28 (inactive) | -1.3 (inactive) | -0.468 (inactive) |
| CARARRFAQIAGNASASA [FS-2644] | 1.75 | 2.84 | 5.09 (active) |
| CARARRFSGLAGNASASA [FS-1683] | -0.486 (inactive) | -0.258 (inactive) | 0.853 (inactive) |
| CARARRHAADAGNASASA [FS-2648] | 12.4 (active) | 14.4 (active) | 8.89 (active) |
| CAGCGRICRDAGNASASA [FS-1455] | 1.57 | 3.73 (active) | 3.06 |
| CARARRPHFDAGNASASA [FS-1848] | -1.25 (inactive) | -0.201 (inactive) | 0.259 (inactive) |
| CARARRFCRDAGNASASA [FS-2547] | 11.3 (active) | 11.2 (active) | 8.57 (active) |
| CAMSADLEVVAGNASASA [HC985] | -0.119 (inactive) | 0.307 (inactive) | -0.651 (inactive) |
| CALDCEIYGAAGNASASA [HC1592] | -0.215 (inactive) | -0.505 (inactive) | -1.05 (inactive) |
| CAFNSSGCPEAGNASASA [HC384] | -0.864 (inactive) | -1.69 (inactive) | -0.153 (inactive) |
| CAAILSPGALAGNASASA [HC1103] | 0.122 (inactive) | -1.5 (inactive) | -0.137 (inactive) |
| CAIMTCMSADAGNASASA [HC983] | -1.36 (inactive) | 0.0813 (inactive) | -2.62 (inactive) |
| CADSHYQDVLAGNASASA [HC1401] | -0.596 (inactive) | -0.846 (inactive) | 0.188 (inactive) |
| CADPEVVTSTAGNASASA [HC2299] | -0.751 (inactive) | -0.261 (inactive) | -0.557 (inactive) |
| CAEVVTSPWVAGNASASA [HC2219] | -0.287 (inactive) | -0.0163 (inactive) | 0.0529 (inactive) |
| CAEVKCHRPSAGNASASA [HC2354] | 0.191 (inactive) | -0.204 (inactive) | 1.45 |
| CARARRHSDGAGNASASA [FS-2480] | 6.39 (active) | 6.07 (active) | 5.39 (active) |
| CAKVVILDSFAGNASASA [HC1285] | -0.496 (inactive) | -1.22 (inactive) | -0.351 (inactive) |
| CASPRDARRSAGNASASA [FS-1614] | -1.33 (inactive) | -1.24 (inactive) | -1.6 (inactive) |

| Sequence | furin cleavage Z-score (7.5 min) | furin cleavage Z-score (15 min) | furin cleavage Z-score (30 min) |
| --- | --- | --- | --- |
| CAKVLRSRRSAGNASASA [FS-1353] | 3.74 (active) | 4.72 (active) | 3.35 |
| CAIALRLRRSAGNASASA [FS-32] | 1.01 | 0.68 (inactive) | 0.673 (inactive) |
| CAHPRRSRRSAGNASASA [FS-932] | 8.18 (active) | 9.38 (active) | 7.97 (active) |
| CAHSRRSRRSAGNASASA [DV5] | 12.2 (active) | 12.3 (active) | 9.14 (active) |
| CAASRGNHVSAGNASASA [HC1122] | 1.32 | 0.577 (inactive) | 1.1 |
| CAASRVSRRSAGNASASA [FS-979] | 5.49 (active) | 7.22 (active) | 5.62 (active) |
| CAYPYRLWHYAGNASASA [HC466] | -1.33 (inactive) | -2.06 (inactive) | 0.263 (inactive) |
| CASTPCSTHLAGNASASA [HC2538] | -0.715 (inactive) | 0.257 (inactive) | -0.443 (inactive) |
| CAYCWHYPPKAGNASASA [HC403] | 1.04 | 0.468 (inactive) | 2.44 |
| CAHSRTIKRSAGNASASA [FS-1632] | 5.07 (active) | 6.15 (active) | 6.19 (active) |
| CATTPCSYSWAGNASASA [HC1889] | -2.07 (inactive) | 0.349 (inactive) | 1.53 |
| CAGNEGCGWAAGNASASA [HC204] | -0.525 (inactive) | -0.206 (inactive) | -0.116 (inactive) |
| CAGFHRRARAAGNASASA [FS-239] | 4.46 (active) | 3.84 (active) | 4.12 (active) |
| CAGPRLGVRAAGNASASA [HC181] | -1.03 (inactive) | 0.21 (inactive) | -0.871 (inactive) |
| CAGNRRRARAAGNASASA [FS-126] | 9.62 (active) | 8.76 (active) | 7.27 (active) |
| CAQDVLKEVKAGNASASA [HC1403] | -1.57 (inactive) | -2.35 (inactive) | -1.62 (inactive) |
| CAITAEAAGRAGNASASA [HC1251] | 0.707 (inactive) | -1.39 (inactive) | -1.45 (inactive) |
| CARQRRGCFRAGNASASA [FS-2446] | 1.29 | 2.53 | 4.76 (active) |
| CARQRRGFHHAGNASASA [FS-2365] | 0.595 (inactive) | 4.95 (active) | 6.76 (active) |
| CARQRRPTGPAGNASASA [FS-2511] | -1.58 (inactive) | -0.922 (inactive) | 0.378 (inactive) |
| CARQRRLLAAAGNASASA [FS-3042] | -1.14 (inactive) | -0.921 (inactive) | 0.324 (inactive) |
| CARQRRGTGAAGNASASA [FS-2762] | 3.78 (active) | 4.54 (active) | 4.93 (active) |
| CARQRREMVAAGNASASA [FS-2589] | 4.84 (active) | 5.77 (active) | 5.19 (active) |
| CARDRRGCFAAGNASASA [FS-2253] | -0.438 (inactive) | -0.0621 (inactive) | 0.916 (inactive) |
